# This is a sample that favours compounds with a hit; in the whole collection about 0.55% have one here.
# EPAC1 antagonist = qHTS for Antagonist of cAMP-regulated guanine nucleotide exchange factor 3 (EPAC1): primary screen; Rap guanine nucleotide exchange factor 3 (Homo sapiens), O95398; Potency, µM (doses to about 115 µM), for inactives: at the highest dose activity change, negative = inhibition, actives largely listed as inhibitors; EPAC1 GEF assay, Rap1b-BODIPY-GDP exchange fluorescence; 0.14% of 360,000 active;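 further: plate controls were vehicle for no effect and positive control for full effect; nearly all actives have a fitted effect of over 50% in size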
# GLP1R cytotox = qHTS of GLP-1 Receptor Inverse Agonists: Cytotox Screen | HEK293 cAMP-luciferase reporter cells, luminescence, 24 h | Potency, µM (titrated, usually from 38.3 µM), inactives show top-dose activity change, negative = inhibition, most hits filed as inhibitors | 0.13% of 410,000 active;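 further: loss of luciferase light is scored as toxicity; on the % scale 0 is the no-effect control and ±100 the full control effect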
#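 Seeding density was 200 cells/uL; after overnight-length (12 h) culture, 23 nL compounds went on for 24 h at 37 °C. Readout used a luciferase detection reagent, luminescence taken after 12 min at room temperature.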
# USP1-UAF1 inh = Inhibitors of USP1/UAF1: Primary Screen; Ubiquitin carboxyl-terminal hydrolase 1 (Homo sapiens), O94782; recombinant USP1/UAF1, Ub-Rhodamine cleavage fluorescence; Potency, µM (titrated, usually from 57.1 µM), for the others: top-dose activity change, negative = inhibition, actives largely listed as inhibitors; 0.23% of 390,000 active; AID 743255, 2014; further: on the % scale 0 is the no-effect control and ±100 the full control effect; nearly all actives have a fitted effect of over 60% in size
#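 USP1/UAF1 complex at 1 nM was preincubated with compound for 15 min at room temperature, then Ub-Rho substrate (150nM final) was added. Fluorescence (480/540 nm) was read kinetically, 6 reads every 60 seconds.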
# EPAC1 ag = qHTS for Agonist of cAMP-regulated guanine nucleotide exchange factor 3 (EPAC1): primary screen | Rap guanine nucleotide exchange factor 3 (Homo sapiens), O95398 | EPAC1 agonist qHTS, biochemical assay; response scale: 100% = response to 6.5 mM cAMP | Potency, µM (top dose mostly 154 µM), for the others: at the top dose activation, hits mostly activators | 0.073% of 360,000 active | AID 720707, 2013; further: nearly all actives have a fitted effect of over 60% in size
#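 EPAC1 100 nM, Rap1B–BODIPY-GDP 250 nM, unlabeled GDP 50 uM; compound titration; 5 min RT; kinetic read ex480/em540 at 5-min intervals ×30 min; data normalized to 6.5 mM cAMP agonist control.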
# EPAC2 agonist = qHTS for Agonist of cAMP-regulated guanine nucleotide exchange factor 4 (EPAC2): primary screen; Rap guanine nucleotide exchange factor 4 (Homo sapiens), Q8WZA2; EPAC2 activation, biochemical qHTS; response scale: 100% = 6.5 mM cAMP response; Potency, µM (titrated, usually from 154 µM), for inactives: at the top dose activation, actives largely listed as activators; 0.079% of 360,000 active; AID 720711, 2013; further: nearly all actives have a fitted effect of over 50% in size
# Target sequence (Q8WZA2 whole entry, looked up): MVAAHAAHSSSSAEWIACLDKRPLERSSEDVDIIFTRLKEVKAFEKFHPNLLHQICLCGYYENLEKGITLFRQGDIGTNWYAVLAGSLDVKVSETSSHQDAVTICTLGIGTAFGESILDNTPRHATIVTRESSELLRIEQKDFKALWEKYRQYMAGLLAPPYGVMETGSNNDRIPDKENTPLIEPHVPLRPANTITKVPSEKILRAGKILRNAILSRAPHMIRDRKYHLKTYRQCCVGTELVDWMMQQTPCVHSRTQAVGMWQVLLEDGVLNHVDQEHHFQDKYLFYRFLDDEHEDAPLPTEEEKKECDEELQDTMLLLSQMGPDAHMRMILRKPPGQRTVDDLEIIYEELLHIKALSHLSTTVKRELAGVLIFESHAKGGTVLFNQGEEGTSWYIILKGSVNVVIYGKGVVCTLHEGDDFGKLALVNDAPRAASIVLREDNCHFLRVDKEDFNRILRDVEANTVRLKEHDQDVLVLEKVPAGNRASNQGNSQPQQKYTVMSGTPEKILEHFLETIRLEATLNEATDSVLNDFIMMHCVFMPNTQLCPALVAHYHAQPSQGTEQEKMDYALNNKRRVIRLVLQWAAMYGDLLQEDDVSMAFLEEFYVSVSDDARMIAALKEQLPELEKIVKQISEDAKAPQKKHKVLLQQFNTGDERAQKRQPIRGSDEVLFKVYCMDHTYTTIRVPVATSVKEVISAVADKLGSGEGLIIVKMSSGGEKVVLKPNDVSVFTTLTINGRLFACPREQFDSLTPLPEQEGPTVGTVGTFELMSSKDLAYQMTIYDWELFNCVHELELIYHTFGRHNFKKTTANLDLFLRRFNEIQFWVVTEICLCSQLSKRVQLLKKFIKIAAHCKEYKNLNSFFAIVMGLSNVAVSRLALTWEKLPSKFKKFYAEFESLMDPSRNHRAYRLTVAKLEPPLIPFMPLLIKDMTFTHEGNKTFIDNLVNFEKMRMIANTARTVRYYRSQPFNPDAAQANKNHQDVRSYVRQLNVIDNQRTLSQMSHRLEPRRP
#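 Readout is BODIPY fluorescence (480 nm excitation, 540 nm emission), which falls as labeled GDP is exchanged off Rap1B. EPAC2 at 100 nM acted on 250 nM RAP1B-BODIPY-GDP with 50 uM GDP present.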
# EPAC2 antagonist = qHTS for Antagonist of cAMP-regulated guanine nucleotide exchange factor 2 (EPAC2): primary screen; Rap guanine nucleotide exchange factor 4 (Homo sapiens), Q8WZA2; EPAC2 GEF exchange of Rap1B-BODIPY-GDP, fluorescence; Potency, µM (series often up to 114 µM), inactives show at the top dose activity, negative = inhibition, hits mostly inhibitors; 0.18% of 360,000 active; AID 720708, 2013; further: on the % scale 0 is the no-effect control and ±100 the full control effect; nearly all actives have a fitted effect of over 45% in size
# The depositor's hits bear a star; i = inactive; ? = inconclusive; . = no result given; [ ] = remark or other dose. The call rests on the fitted dose curve; in most records, active means well fitted curve in the direction sought with a large enough effect; inconclusive means small, poorly fitted or top-dose-only effect, or another doubt; inactive means no such curve, though single readings can be large; an effect the other way counts as inactive or inconclusive. Potency means the concentration at half of the fitted maximal effect.
SMILES,EPAC1 antagonist,GLP1R cytotox,USP1-UAF1 inh,EPAC1 ag,EPAC2 agonist,EPAC2 antagonist
COc1cc2c(cc1OC)n(Cc1cccc(C(F)(F)F)c1)c(=O)n1nc(-c3ccccc3)nc21,.,7%,-5%,.,.,.
CCOC(=O)c1cccc(NC(=O)C2CCN(S(=O)(=O)c3ccc4c(c3)oc(=O)n4C)CC2)c1,.,2%,-20%,.,.,.
CCOC(=O)c1cccc(NC(=O)CSc2ncc3c(n2)-c2ccccc2N(C)S3(=O)=O)c1,.,10%,-32%,.,.,.
CCc1ccccc1N1C(=O)N(Cc2cccc(Cl)c2)c2ccccc2S1(=O)=O,.,2%,-19%,.,.,.
CC1C/C(=C/c2ccccn2)C(=O)/C(=C/c2ccccn2)C1 (centres undefined),15%,4.5µM*,-24%,0%,22%,5%
Cc1ccc(-c2ccc(/C=N\NC(=O)c3cc4c(ccc5ccccc54)o3)o2)cc1[N+](=O)[O-],-6%,0%,-20%,0%,8%,2%
COC(=O)c1ccc2c(c1)C(C)(C)C(/C=C/c1ccccc1O)=[N+]2C,18%,10µM*,-16%,10%,11%,11%
CCCc1cnc2c(c1SCC(=O)N(C)c1ccccc1)c(=O)n(C)c(=O)n2C,.,5%,-14%,.,.,.
CC(C)=CCC1=C(OCC(=O)O)C(=O)c2ccccc2C1=O,?,?,10µM*,2%,23%,?
CC(CCC(=O)NN)C1CCC2C3CCC4CC(O)CCC4(C)C3CCC12C (centres undefined),-11%,3%,-3%,-3%,1%,-3%
CCOC(=O)c1nn(-c2ccccc2)c(=O)c2c(N)scc12,0%,-6%,18µM*,1%,-1%,-7%
Cc1csc(N=Nc2ccc(N(C)C)cc2)[n+]1[O-],?,4µM*,-26%,-11%,-11%,?
COc1cccc(/C=C2/NC(=O)N(CC(=O)Nc3ccc(C)cc3)C2=O)c1OCc1cccc(C(=O)O)c1,?,-1%,25µM*,23%,11%,-2%
CCOC(=O)c1c(CN(C)C)n(C)c2c(O)c(N=NC(N)=O)c3ccc(Br)cc3c12,3%,?,35µM*,2%,-1%,0%
CC(C)c1ccc(S(=O)(=O)/N=C2/C=C(Sc3ncn[nH]3)C(=O)c3ccccc32)cc1,56µM*,-11%,1.8µM*,13%,2%,89µM*
COc1cc(C(c2c(C(=O)O)[nH]c3ccccc23)c2c(C(=O)O)[nH]c3ccccc23)ccc1OCc1ccccc1,40µM*,-22%,?,1%,-4%,-26%
Cc1ccc(C(=O)c2oc3ccccc3c2NC(=O)C(C)Oc2ccccc2Cl)cc1 (centres undefined),.,-1%,-2%,.,.,.
O=[N+]([O-])c1ccc(/C=N/Nc2ncccc2[N+](=O)[O-])s1,5%,1.1µM*,-1%,-5%,4%,17%
CN(C)/C=C1\Oc2ccc3ccccc3c2C1=O,-17%,73%,-12%,-3%,2%,-13%
CCCn1c(=O)c(C(=O)OCC)c(O)c2cc(Br)ccc21,-11%,2%,-10%,-14%,-3%,4%
O=C(NC(=S)Nc1ccccn1)c1cc(-c2ccccc2)nc2ccccc12,?,2.8µM*,-4%,5%,1%,-6%
Cc1ccc(C)c(N(C)S(=O)(=O)c2ccc3[nH]cc(C(=O)NC4CCCC4)c(=O)c3c2)c1,.,-16%,-27%,.,.,.
CCN(CC)c1ccc(N=C2C(=O)Nc3ccccc32)cc1,-24%,-13%,32µM*,-12%,-1%,2%

# Compound activity deposited in PubChem BioAssay by National Center for Advancing Translational Sciences (NCATS).
